Source: PubChem BioAssay (several laboratories)
Compounds with a hit are over-represented: about 2.2% of the library has one in this group of screens.
ANO1 activ – mouse TMEM16A channel activation, primary screen; Q8BHY3; HEK293 TMEM16A/YFP-H148Q/I152L, iodide quench fluorescence; stronger effect = lower value; B-score at 10 µM; actives 0.3% (n = 340,000);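 active = fluorescence-ratio B-score plate-corrected deviation score at least 3 library SD below zero, with starting fluorescence score within 5 deviations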;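 note: channel opened by trigger with iodide after compound preincubation; score built on the fluorescence ratio of max minus min over baseline; more negative score means more quench and so TMEM16A activation or potentiation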
Target sequence (Q8BHY3 whole entry, looked up): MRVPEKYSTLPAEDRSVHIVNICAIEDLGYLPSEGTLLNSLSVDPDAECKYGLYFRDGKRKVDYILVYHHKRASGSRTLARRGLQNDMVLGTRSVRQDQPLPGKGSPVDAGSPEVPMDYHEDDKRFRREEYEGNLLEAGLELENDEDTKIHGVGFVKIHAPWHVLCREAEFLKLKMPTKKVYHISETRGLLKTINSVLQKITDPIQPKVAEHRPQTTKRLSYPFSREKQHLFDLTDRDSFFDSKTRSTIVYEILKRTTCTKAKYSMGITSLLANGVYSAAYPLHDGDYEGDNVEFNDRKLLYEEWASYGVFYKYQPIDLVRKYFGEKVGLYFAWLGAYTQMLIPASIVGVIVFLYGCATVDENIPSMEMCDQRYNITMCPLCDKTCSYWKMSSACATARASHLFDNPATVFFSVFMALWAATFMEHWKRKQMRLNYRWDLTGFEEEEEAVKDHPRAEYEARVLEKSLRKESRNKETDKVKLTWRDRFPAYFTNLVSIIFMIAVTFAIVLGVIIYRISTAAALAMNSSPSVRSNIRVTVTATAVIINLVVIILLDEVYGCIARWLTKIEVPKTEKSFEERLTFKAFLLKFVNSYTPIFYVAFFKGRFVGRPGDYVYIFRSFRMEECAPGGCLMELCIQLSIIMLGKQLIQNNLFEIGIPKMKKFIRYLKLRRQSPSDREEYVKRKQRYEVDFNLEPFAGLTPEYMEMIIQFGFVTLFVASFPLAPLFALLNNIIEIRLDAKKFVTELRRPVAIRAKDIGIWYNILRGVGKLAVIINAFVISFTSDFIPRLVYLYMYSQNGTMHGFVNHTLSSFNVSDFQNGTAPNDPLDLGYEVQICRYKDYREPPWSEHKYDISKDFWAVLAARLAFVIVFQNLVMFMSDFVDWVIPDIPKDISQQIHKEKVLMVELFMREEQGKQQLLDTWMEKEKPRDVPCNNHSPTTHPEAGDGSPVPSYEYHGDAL
TMEM16A inh – blocks the mouse calcium-activated chloride channel TMEM16A; Q8BHY3; HEK293 TMEM16A/YFP iodide influx fluorescence, ionomycin; normalized B-score (activity score, 25-100; higher = stronger inhibition) at 10 µM; actives 1.2% (n = 310,000);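 active = ratio plate-corrected score three or more library SD toward inhibition, starting fluorescence score within five deviations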;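 note: score derived from kinetic fluorescence span divided by baseline fluorescence per well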
NOD2 RIPK2 PPI – blocks binding of human NOD2 to RIPK2; O43353; CHO BLA complementation NOD2-RIPK2, CCF4 ratio; inhibition, % at 4.98 µM; actives 0.38% (n = 360,000); in the data active = inhibition above about 21%;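 note: 0% = vehicle only and 100% = reference blocker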
TLR4-MyD88 BLA – inhibitors of human TLR4-MyD88 binding | HeLa CL3-4 TLR4/MyD88 BLA complementation, FRET ratio | actives 0.18% (n = 200,000) | AID 861 | O00206+Q99836 | inhibition, % at 8.4 µM; in the data active = inhibition above about 25%;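 note: 0% = vehicle and 100% = reference inhibitor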
GRK2 inh – inhibitors of human GRK2 displacing RNA aptamer. inhibition of aptamer binding, % at 10 µM. actives 0.59% (n = 330,000). AID 488847. bead flow cytometry, FAM-aptamer displacement from GRK2. P25098;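 active = inhibition of aptamer binding above 40%, roughly 3 SD of noise, on plates passing a quality check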;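 note: median bead fluorescence of bound FAM aptamer so fluorescent compounds give negative values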
TLR9-MyD88 block – TLR9-MyD88 interaction inhibition; Q9NR96+Q99836; CHO BLA complementation TLR9-MyD88, CCF4 FRET ratio; inhibition, % at 4.98 µM; actives 0.21% (n = 340,000);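 active = inhibition above the mean over all tested compounds plus 3 SD, cut at about 21% in these data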;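 note: 0% = DMSO only wells and 100% = clavulanate BLA inhibitor control wells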
TLR4 MyD88 cnf – confirmation of human TLR4-MyD88 binding inhibitors; shares compounds with TLR4-MyD88 BLA; HeLa CL3-4 BLA complementation, CCF4 FRET ratio; inhibition, % at 8.4 µM; actives 50% (n = 350);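 active = mean inhibition across three repeat runs above about 25% carried over from the earlier screen, limit read from the data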;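 note: plate controls were DMSO only for no effect and clavulanic acid blocking BLA at full dose for full effect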
BLA inh HeLa – inhibits beta-lactamase activity, counter-screen to TLR4-MyD88 binding inhibitors. shares compounds with TLR4-MyD88 BLA. HeLa BLA reporter, CCF4 FRET ratio. inhibition, % at 8.4 µM. actives 63% (n = 350);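 active = mean inhibition over three repeats above about 26% taken from the earlier screen, limit read from the data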;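 note: HeLa cells stably expressing beta-lactamase reporter as counterscreen for TLR4-MyD88 inhibitors; 0% = DMSO and 100% = clavulanic acid full inhibition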
* marks the source's active call; other numbers are inactive results; i = inactive; . = no result given.

SMILES	ANO1 activ	TMEM16A inh	NOD2 RIPK2 PPI	TLR4-MyD88 BLA	GRK2 inh	TLR9-MyD88 block	TLR4 MyD88 cnf	BLA inh HeLa
COc1cc(/C=C(/C#N)c2nc3ccccc3[nH]2)ccc1OCC(=O)Nc1ccccc1C	i	i	-9	83*	0	-3	80*	107*
COc1ccc(-c2nc(-c3ccc(NC(=O)c4ccncc4)cc3)no2)cc1OC	i	i	-2	-1	0	13	.	.
Nc1nnc(-c2cc3c(ccc4ccccc43)oc2=O)s1	.	.	.	38*	.	.	31*	58*
O=C(c1ccc(N2CCN(C(=O)c3cccc(F)c3)CC2)cc1)c1cccc(F)c1	i	i	-4	.	1	3	.	.
COc1ccc(C2C=C(c3ccccc3)Nc3nc(CCCO)nn32)cc1 (stereo unspecified)	.	i	.	26*	0	.	26*	38*
CCCOC(=O)c1ccc(Oc2c(-c3ccc(OC)cc3O)n[nH]c2C)cc1	i	i	11	7	0	-7	.	.
CC[n+]1c(/C=C(\C)OC)sc2ccccc21	i	.	2	1	.	-3	.	.
Cc1ccc(C(=O)COc2cc(C)nc3nncn23)cc1	i	i	2	.	0	3	.	.
O=[N+]([O-])c1ccc(Cl)c2c1C1C=CCC1C(c1ccccn1)N2 (stereo unspecified)	i	i	-11	-8	1	-8	.	.
Cc1ccc(-c2cc(C(=O)Nc3ccccc3C)c3ccccc3n2)o1	i	i	-2	28*	7	2	4	10
COc1cc(CN2C[C@@H](CO)O[C@@H](n3cnc4c(NCC(C)C)ncnc43)C2)cc(OC)c1OC	.	.	2	.	.	.	.	.
Cc1ccc(S(=O)(=O)NCC(=O)OCC(=O)NCc2ccco2)cc1	i	.	-6	.	1	7	.	.
Cc1ccc(N=Cc2sc(O)c3ccccc23)c(C)c1	i	i	-4	25*	1	5	19	37*
CC(C)c1ccc(S(=O)(=O)/N=C2/C=CC(=O)c3ccccc32)cc1	.	.	.	5	.	.	.	.
CC(C)N(c1ccccc1)c1ccc(NC(=O)COC(=O)CCN2C(=O)c3cccc([N+](=O)[O-])c3C2=O)cc1	i	i	2	25*	3	-11	-5	-28
O=C(CSc1nc2scc(-c3ccco3)c2c(=O)n1-c1ccccc1)N1CCOCC1	i	i	2	30*	1	-6	2	9
COCCCN1C(=O)C(CC(=O)NC2CCCC2)CC(C(=O)N2CCOCC2)=C1C (stereo unspecified)	.	.	-5	.	.	11	.	.
CCN1CCN(c2cc(C)c3cc(NC(=S)N4CCN(c5ccccc5)CC4)ccc3n2)CC1	i	i	9	26*	0	12	25*	37*
COc1cc(/C=N/NC(=O)c2nnn(-c3nonc3N)c2C)ccc1OCc1ccc(Cl)cc1	.	.	0	.	.	-2	.	.
O=C(CSc1nnc(CNC(=O)c2c(F)cccc2Cl)o1)c1ccccc1	i	i	5	27*	0	3	0	7
O=c1c2ccccc2nc(/C=C/c2c[nH]c3ccccc23)n1CCO	i	i	4	26*	5	-5	-4	6
COC(=O)[C@@]12C[C@@H](CC(=O)NCc3cccc(C(F)(F)F)c3)C(=O)N(Cc3ccc4c(c3)OCO4)C1=CCC(C)(C)C2	.	.	10	.	.	.	.	.
Clc1ccc(CSc2nnc(CN3CCOCC3)n2-c2ccccc2)cc1Cl	i	i	-5	26*	2	5	-6	-1
CCOC(=O)Cc1csc(NC(=O)Cc2cccs2)n1	i	i	5	26*	2	3	-6	-2
C/C(=N\n1nnnc1Nc1ccccc1)c1ccc(N)cc1	.	i	.	10	0	.	.	.
SMILES	ANO1 activ	TMEM16A inh	NOD2 RIPK2 PPI	TLR4-MyD88 BLA	GRK2 inh	TLR9-MyD88 block	TLR4 MyD88 cnf	BLA inh HeLa
O=C(NCc1ccco1)c1ccccc1F	i	i	1	26*	1	-5	-3	4
CN1CCN(Cn2cc(/C=C/C(=O)c3ccccc3)c3ccccc32)CC1	i	i	33*	28*	0	23*	16	34*
O=C1CNC(=O)/C1=C\N1CCCCC1	i	i	-8	29*	4	-4	-1	3
Cc1ccccc1C(=O)NC1CCN(CC(=O)NC2CCCCC2)CC1	i	i	-1	.	2	-3	.	.
CC(C)(C)c1ccc(-n2nc(C#N)c(Cl)cc2=O)cc1	i	.	72*	42*	.	.	30*	-2
COc1ccc(C2C=C(c3cccs3)Nc3nc(CCCO)nn32)cc1 (stereo unspecified)	.	i	.	32*	1	.	33*	56*
Cc1nc(C)c(NC(=O)N2CCc3ccccc32)cc1NC(=O)N1CCc2ccccc21	i	i	-1	-6	6	-6	.	.
Cc1ccc(C)c(N2C(=N)S/C(=C\c3ccc(-c4ccccc4C(=O)O)o3)C2=O)c1	i	i	15	26*	0	2	6	12
CCOC(=O)[C@]12CCC=C1N(Cc1ccccc1)C(=O)[C@H](CC(=O)NCc1cccs1)C2	.	.	-4	.	.	.	.	.
O=C(Nc1nc(-c2ccccc2)ns1)c1cccs1	i	i	-8	-6	0	0	.	.
C=CCN1C(=O)c2ccc(C(=O)N3CCC(C(N)=O)CC3)cc2C1=O	i	i	-2	.	1	-3	.	.
CNc1ccc(Oc2nc([N+](=O)[O-])nn2C)cc1	i	i	-12	6	4	2	.	.
CC1=NOC(=O)/C1=C\c1ccc(-c2ccccc2Br)o1	i	.	0	26*	.	9	21	-18
N#Cc1ccccc1Cn1cc(/C=N/Nc2ccc([N+](=O)[O-])cn2)c2ccccc21	i	i	-3	46*	0	0	40*	79*
NNC(=O)Cn1c(COc2ccc(Cl)cc2)nc2ccccc21	i	i	-3	-6	1	6	.	.
CCCCC(=O)Nc1sc2c(c1C(=O)OCC)CCC(C=O)=C2Cl	i	i	9	26*	3	19	38*	45*
O=C(O)C1OCC2(CO1)COC(C(=O)O)OC2 (stereo unspecified)	i	.	3	.	.	-9	.	.
CC(C)(C)c1cc(NC(=O)c2cccnc2)no1	i	i	-10	27*	1	0	7	0
COc1ccccc1CC(=O)N1CCCC(CCC(=O)NCc2ccccc2F)C1 (stereo unspecified)	i	i	-1	.	1	-3	.	.
